These results are taken from PubChem BioAssay (NCI).

Among the test systems are HCT-15 colon; HT29 colon; SNB-75 CNS; SNB-19 CNS; U251 CNS; SK-MEL-5 melanoma; UACC-62 melanoma; LOX IMVI melanoma; SK-MEL-28 melanoma; SN12C renal; UO-31 renal; TK-10 renal; ACHN renal; CAKI-1 renal; A498 renal; CCRF-CEM leukemia; MOLT-4 leukemia; PC-3 prostate; SK-MEL-2 melanoma; EKVX NSCLC.
Holding throughout (assay): NCI-60 one-dose screen, 48 h (100 = growth as untreated, 0 = no growth, -100 = all killed)
Common to all, as to conditions: 10 µM unless noted

The panel holds about 83,000 compounds, 20% with a hit somewhere; the sample as a whole holds those more often.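 A percent growth of 40 corresponds to 60% growth inhibition; 0 means no net growth; -100 means all cells died. Active threshold: below 10.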 Unmarked numbers belong to inactive results. Active and inactive are the calls of the source.

As to `COc1ccc(-c2cnoc2-c2cc(OC)c3c(c2)OCCO3)cc1`, the growth was 4.48% (active) with HCT-15 colon; 1.26% (active) in the experiment with HT29 colon; 13.2% in the experiment on SNB-75 CNS; 29.5% in the experiment on SNB-19 CNS; -17% (active) in the experiment on U251 CNS; -27.8% (active) in the experiment with SK-MEL-5 melanoma. For the same compound, the growth was 13.4% in the experiment on UACC-62 melanoma; 17.4% in the experiment with LOX IMVI melanoma; 50.9% in the experiment with SK-MEL-28 melanoma; 9.42% (active) in the experiment with SN12C renal; 39.6% in the experiment with UO-31 renal; 71.8% in the experiment on TK-10 renal. For the same compound, the growth in the experiment with ACHN renal was 21.1%; in the experiment with CAKI-1 renal, 33.5%; with A498 renal, -8.01% (active); in the experiment on CCRF-CEM leukemia, -7.11% (active); with MOLT-4 leukemia, 6.08% (active).
Consider `CN1C2CCC1/C(=C\c1ccc(Cl)cc1)C1=C2[C@@H](c2ccc(Cl)cc2)C(C#N)=C(N)O1` (stereo not given in full), for which the growth in the experiment with HCT-15 colon is 71.9%; with HT29 colon, 65.2%; in the experiment with SNB-75 CNS it was 92.4%; in the experiment with SNB-19 CNS, 99.8%; with PC-3 prostate, 82.4%; with SK-MEL-5 melanoma, 88.9%. Further, the growth with UACC-62 melanoma is 75.7%; in the experiment with LOX IMVI melanoma, 91.7%; in the experiment on SK-MEL-28 melanoma, 80%; with SK-MEL-2 melanoma, 84.6%; in the experiment with EKVX NSCLC it was 75.7%; in the experiment on SN12C renal, 94%. The growth is 65.6% in the experiment with UO-31 renal; 97% in the experiment on TK-10 renal; 93.9% in the experiment with ACHN renal; 76% in the experiment on CAKI-1 renal; 80% in the experiment on A498 renal; 77.2% in the experiment on CCRF-CEM leukemia. Also, the growth in the experiment on MOLT-4 leukemia was 57.6%.
For the compound `COCCOc1ccc(-c2nc3ccc(-c4nc5ccc(N6CCN(C)CC6)cc5[nH]4)cc3[nH]2)cc1`, the growth was 85.9% with HCT-15 colon; 4.98% (active) in the experiment on HT29 colon; -21.2% (active) in the experiment with SNB-75 CNS; 7.61% (active) in the experiment on SNB-19 CNS; 22.5% in the experiment on PC-3 prostate; 11.2% in the experiment with SK-MEL-5 melanoma. Besides, the growth with UACC-62 melanoma is -39.9% (active); with LOX IMVI melanoma, -72.5% (active); with SK-MEL-28 melanoma, -39.2% (active); with SK-MEL-2 melanoma, -76.2% (active); with EKVX NSCLC, 67.9%; in the experiment on SN12C renal, 18.8%. Besides, the growth was 79.2% in the experiment with UO-31 renal; 66.4% in the experiment on TK-10 renal; 80.8% in the experiment with ACHN renal; 68.6% with CAKI-1 renal; -37.8% (active) in the experiment on A498 renal; -2.49% (active) in the experiment on CCRF-CEM leukemia. In the experiment on MOLT-4 leukemia, the growth is 0.928% (active).
For the compound `O=C(/C=C/c1cccc(Br)c1)c1ccccc1`, the growth in the experiment with HCT-15 colon is 76.6%; in the experiment on HT29 colon it was 67.9%; with SNB-75 CNS, 88.4%; in the experiment with SNB-19 CNS it was 96%; with PC-3 prostate, 68.1%; in the experiment with SK-MEL-5 melanoma it was 92.3%. The growth in the experiment on UACC-62 melanoma was 92.6%; with LOX IMVI melanoma it was 78.2%; in the experiment with SK-MEL-28 melanoma, 100%; in the experiment with SK-MEL-2 melanoma, 93.3%; with EKVX NSCLC, 88%; in the experiment on SN12C renal it was 96.6%. For the same compound, the growth was 71.1% in the experiment with UO-31 renal; 69.7% in the experiment with TK-10 renal; 95.7% in the experiment on ACHN renal; 90.6% with CAKI-1 renal; 87.5% in the experiment with A498 renal; 86.2% in the experiment on CCRF-CEM leukemia.
For the compound `COc1cc(C2C(C(=O)c3cccs3)=C(O)C(=O)N2CCN2CCOCC2)cc(OC)c1OC` (stereo not given), the growth with HCT-15 colon is 102%; with HT29 colon, 103%; in the experiment with SNB-75 CNS, 91.6%; in the experiment with SNB-19 CNS it was 103%; with U251 CNS, 94.7%; in the experiment on PC-3 prostate, 95.4%. Besides, the growth with SK-MEL-5 melanoma was 96.1%; in the experiment with UACC-62 melanoma, 106%; in the experiment on SK-MEL-28 melanoma, 104%; in the experiment on SK-MEL-2 melanoma, 102%; in the experiment with SN12C renal, 104%; with UO-31 renal it was 97.3%. Moreover, the growth is 99.2% in the experiment on TK-10 renal; 102% with ACHN renal; 101% with CAKI-1 renal; 84.8% in the experiment with A498 renal; 120% with CCRF-CEM leukemia; 129% in the experiment with MOLT-4 leukemia.
Turning to `COc1c(C2CC(=O)Nc3c2cnn3Cc2ccco2)cc2c(c1OC)OCO2` (stereo not given), the growth in the experiment with HCT-15 colon is 18.5%; in the experiment on HT29 colon it was 11.2%; with SNB-75 CNS, 8.9% (active); with SNB-19 CNS, 50.6%; in the experiment with U251 CNS, 20.4%; in the experiment with PC-3 prostate, 24.6%. In addition, the growth in the experiment with SK-MEL-5 melanoma is 3.98% (active); in the experiment with UACC-62 melanoma, 35.4%; with SK-MEL-28 melanoma, 40.7%; with SK-MEL-2 melanoma, 46.3%; with SN12C renal, 32.5%; with UO-31 renal it was 59.4%. For the same compound, the growth is 73.9% in the experiment with TK-10 renal; 40.2% in the experiment with ACHN renal; 36.9% with CAKI-1 renal; -2.53% (active) in the experiment with A498 renal; 10.1% in the experiment on CCRF-CEM leukemia; 1.51% (active) with MOLT-4 leukemia.
Consider `COc1cc(C2CC(=O)c3c(C)nn(-c4nc5ccccc5[nH]4)c3C2)cc(OC)c1OC` (stereo not given), for which the growth with HCT-15 colon was 87%; in the experiment with HT29 colon, 74.2%; in the experiment on SNB-75 CNS, -24.8% (active); with SNB-19 CNS, 71.8%; with U251 CNS it was 30%; in the experiment with PC-3 prostate it was 72.2%. Further, the growth was 87.1% in the experiment with SK-MEL-5 melanoma; 90.8% with UACC-62 melanoma; 86.5% in the experiment on SK-MEL-28 melanoma; 91.2% with SK-MEL-2 melanoma; 75.9% in the experiment with SN12C renal; 91.1% in the experiment on UO-31 renal. The growth was 45.3% in the experiment with TK-10 renal; 59.1% in the experiment on ACHN renal; 101% in the experiment with CAKI-1 renal; 56.5% with A498 renal; 104% in the experiment with CCRF-CEM leukemia; 102% with MOLT-4 leukemia.
`Oc1cccc(Nc2nccc(-c3ccc4ccccc4c3)n2)c1`: the growth in the experiment on HCT-15 colon was 22.2%; with HT29 colon, 56.8%; with SNB-75 CNS, 23.3%; in the experiment on SNB-19 CNS, 28.7%; in the experiment with PC-3 prostate it was 28.1%; in the experiment with SK-MEL-5 melanoma, 32.5%. Moreover, the growth in the experiment on UACC-62 melanoma is 32.9%; in the experiment on LOX IMVI melanoma, 32.5%; with SK-MEL-28 melanoma, 49.5%; in the experiment on SK-MEL-2 melanoma, 14.5%; in the experiment with EKVX NSCLC, 50.5%; in the experiment with SN12C renal, 33.8%. Moreover, the growth in the experiment with UO-31 renal was 34%; with TK-10 renal it was 62%; in the experiment with ACHN renal it was 37.6%; with CAKI-1 renal, 24%; in the experiment on A498 renal, 71.2%; with CCRF-CEM leukemia, 6.6% (active). Further, the growth with MOLT-4 leukemia is 23.5%.
`O=C1C(=O)N(CCCCn2cc(CO)nn2)c2ccccc21`: the growth was 102% in the experiment with HCT-15 colon; 103% in the experiment with HT29 colon; 72.3% in the experiment with SNB-75 CNS; 99.5% with SNB-19 CNS; 98.3% in the experiment on PC-3 prostate; 101% with SK-MEL-5 melanoma. Further, the growth is 99.3% with UACC-62 melanoma; 92.1% with LOX IMVI melanoma; 109% in the experiment with SK-MEL-28 melanoma; 98.8% in the experiment on SK-MEL-2 melanoma; 92.4% with EKVX NSCLC; 104% in the experiment with SN12C renal. For the same compound, the growth was 87.7% with UO-31 renal; 102% with TK-10 renal; 101% in the experiment with ACHN renal; 87.8% in the experiment with CAKI-1 renal; 99.4% in the experiment on A498 renal; 104% with CCRF-CEM leukemia. In addition, in the experiment on MOLT-4 leukemia, the growth is 95.7%.
